Measured values taken from PubChem BioAssay AID1159580 (chemical genetic matrix, 2015).
Several values for one entry are separate records, joined by “and”; a condition that tells them apart may be missing. Identical values can stand only once. The campaign covered roughly 5,500 compounds. About 2,000 (36%) were called active. Inconclusive results (about 18%) are left out. No stated cut-off is given here; in the data, active means normalized growth mostly below about 0.91 (no sharp cut-off); inconclusive means no clear call, values can overlap the other calls; inactive means mostly above about 0.92. The list shows a part of the results.

Test: chemical genetic growth profiling, strain panel (AID 1159580);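 further: tested at 20 µM; growth read once vehicle control cultures reached saturation at 30 °C; 1 = growth at the plate median or of vehicle wells; lower values mean less growth of the strain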
Details: S. cerevisiae deletion strains, growth OD

Measured: normalized growth

Clc1ccc(CSC(Cn2ccnc2)c2ccc(Cl)cc2Cl)cc1 (stereo not given)
active: locus YAL021C, strain ccr4, hits give low values 0.067 | locus YAL026C, strain drs2, hits give low values 0.0648 | locus YAL030W, strain snc1, hits give low values 0.0596 | locus YBL061C, strain skt5, hits give low values 0.062 | locus YBR009C, strain hhf1, hits give low values 0.0601 | locus YBR021W, strain FUR4, hits give low values 0.0857 | locus YBR023C, strain chs3, hits give low values 0.0649 | locus YBR171W, strain sec66, hits give low values 0.076 | locus YBR229C, strain ROT2, hits give low values 0.0457 | locus YBR231C, strain swc5, hits give low values 0.064 | locus YBR279W, strain paf1, hits give low values 0.064 | locus YCL011C, strain gbp2, hits give low values 0.0611 | locus YCL016C, strain dcc1, hits give low values 0.0681 | locus YCL029C, strain bik1, hits give low values 0.0583 | locus YCL069W, strain vba3, hits give low values 0.0628 | locus YCR088W, strain abp1, hits give low values 0.0629 | locus YDL005C, strain med2, hits give low values 0.0743 | locus YDL035C, strain GPR1, hits give low values 0.0497 | locus YDL040C, strain nat1, hits give low values 0.059 | locus YDL074C, strain BRE1, hits give low values 0.0766 | locus YDL101C, strain DUN1, hits give low values 0.0543 | locus YDL134C, strain PPH21, hits give low values 0.048 | locus YDL185W, strain tfp1, hits give low values 0.0566 | locus YDL192W, strain arf1, hits give low values 0.0601 | locus YDR001C, strain nth1, hits give low values 0.0613 | locus YDR069C, strain doa4, hits give low values 0.0624 | locus YDR101C, strain arx1, hits give low values 0.0606 | locus YDR137W, strain rgp1, hits give low values 0.102 | locus YDR150W, strain NUM1, hits give low values 0.0543 | locus YDR159W, strain sac3, hits give low values 0.0874 | locus YDR162C, strain NBP2, hits give low values 0.0476 | locus YDR195W, strain ref2 0.129 | locus YDR297W, strain sur2, hits give low values 0.0568 | locus YDR318W, strain mcm21, hits give low values 0.0592 | locus YDR334W, strain swr1, hits give low values 0.0638 | locus YDR335W, strain msn5, hits give low values 0.0624 | locus YDR388W, hits give low values 0.0553 | locus YDR392W, strain spt3, hits give low values 0.0838 | locus YDR502C, strain sam2, hits give low values 0.0567 | locus YEL003W, strain gim4, hits give low values 0.054 | locus YEL037C, strain rad23, hits give low values 0.0579 | locus YEL061C, strain CIN8 (second series), hits give low values 0.0613 | locus YEL061C, strain CIN8, hits give low values 0.0475 | locus YER015W, strain faa2, hits give low values 0.0623 | locus YER016W, strain bim1, hits give low values 0.061 | locus YER110C, hits give low values 0.0729 | locus YER111C, strain swi4, hits give low values 0.0739 | locus YER155C, strain BEM2 (second series), hits give low values 0.0999 | locus YER155C, strain BEM2, hits give low values 0.0594 | locus YER167W, strain BCK2, hits give low values 0.0492 | locus YFR010W, strain ubp6, hits give low values 0.0712 | locus YGL078C, strain dbp3, hits give low values 0.0667 | locus YGL086W, strain mad1, hits give low values 0.0535 | locus YGL167C, strain pmr1, hits give low values 0.0756 | locus YGL173C, strain kem1, hits give low values 0.0697 | locus YGL227W, strain vid30, hits give low values 0.065 | locus YGL240W, strain doc1, hits give low values 0.0922 | locus YGL248W, strain PDE1, hits give low values 0.0451 | locus YGL253W, strain hxk2, hits give low values 0.0562 | locus YGR078C, strain PAC10, hits give low values 0.0475 | locus YGR135W, strain pre9, hits give low values 0.0572 | locus YGR229C, strain SMI1, hits give low values 0.0582 | locus YGR252W, strain gcn5, hits give low values 0.112 | locus YHR013C, strain ard1, hits give low values 0.101 | locus YHR027C, strain rpn1, hits give low values 0.0633 | locus YHR030C, strain SLT2, hits give low values 0.0493 and 0.0968 | locus YHR079C, strain IRE1 (second series), hits give low values 0.0556 | locus YHR079C, strain IRE1, hits give low values 0.104 | locus YHR094C, strain hxt1, hits give low values 0.0572 | locus YHR129C, strain ARP1, hits give low values 0.0541 | locus YHR142W, strain chs7, hits give low values 0.0779 | locus YHR200W, strain rpn10, hits give low values 0.0594 | locus YIL066C, strain RNR3, hits give low values 0.047 | locus YIL073C, strain SPO22, hits give low values 0.109 | locus YIL125W, strain kgd1, hits give low values 0.0629 | locus YIR030C, strain dcg1, hits give low values 0.0572 | locus YJL092W, strain hpr5, hits give low values 0.0607 | locus YJL095W, strain BCK1 (second series), hits give low values 0.0571 | locus YJL095W, strain BCK1, hits give low values 0.0582 and 0.0962 | locus YJL115W, strain asf1, hits give low values 0.0715 | locus YJL129C, strain trk1, hits give low values 0.0907 | locus YJL134W, strain LCB3, hits give low values 0.0474 | locus YJL154C, strain vps35, hits give low values 0.0605 | locus YJL164C, strain tpk1, hits give low values 0.0651 | locus YJL166W, strain qcr8, hits give low values 0.0602 | locus YJL168C, strain set2, hits give low values 0.0557 | locus YJL187C, strain SWE1 (second series), hits give low values 0.0452 | locus YJL187C, strain SWE1, hits give low values 0.0595 | locus YJR043C, strain POL32, hits give low values 0.0608 | locus YJR066W, strain TOR1, hits give low values 0.00124
